# Records with an inconclusive call do not appear. Entries that show only a call come without a potency. The source made the active and inactive calls. Unless noted, calls come from the whole dose curve; as a rule, active = well fitted curve in the direction sought with a large enough effect in the repeat runs; inconclusive = weak or mixed curves; inactive = no such curve, though single readings can be large; an effect the other way counts as inactive or inconclusive.
# Key:
# [1] = qHTS assay to identify small molecule agonists of the peroxisome proliferator-activated receptor delta (PPARd) signaling pathway - cell viability counter screen (AID 743211); conditions: PPARd-bla HEK293H viability, CellTiter-Glo luminescence, 17 h; series mostly up to 62.6 µM; note: nearly all actives have a fitted effect of over 55% in size; note: potency is the fitted concentration of half-maximal effect
# In short: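 Counter screen for cytotoxicity run in parallel with the PPARd reporter screen. Beta-lactamase reporter HEK293H cells exposed to compounds 17 h; ATP-based CellTiter-Glo luminescence quantified viability.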
# [2] = biological target: Peroxisome proliferator-activated receptor delta (Homo sapiens) (UniProt Q03181); assay: qHTS assay to identify small molecule agonists of the peroxisome proliferator-activated receptor delta (PPARd) signaling pathway (AID 743212; calls by dose curve; note: potency is the fitted concentration of half-maximal effect); conditions: HEK293H PPARd-UAS-bla, beta-lactamase FRET ratio, 17 h; series mostly up to 62.6 µM
# Sequence of Peroxisome proliferator-activated receptor delta (Homo sapiens) (Q03181 whole entry, looked up): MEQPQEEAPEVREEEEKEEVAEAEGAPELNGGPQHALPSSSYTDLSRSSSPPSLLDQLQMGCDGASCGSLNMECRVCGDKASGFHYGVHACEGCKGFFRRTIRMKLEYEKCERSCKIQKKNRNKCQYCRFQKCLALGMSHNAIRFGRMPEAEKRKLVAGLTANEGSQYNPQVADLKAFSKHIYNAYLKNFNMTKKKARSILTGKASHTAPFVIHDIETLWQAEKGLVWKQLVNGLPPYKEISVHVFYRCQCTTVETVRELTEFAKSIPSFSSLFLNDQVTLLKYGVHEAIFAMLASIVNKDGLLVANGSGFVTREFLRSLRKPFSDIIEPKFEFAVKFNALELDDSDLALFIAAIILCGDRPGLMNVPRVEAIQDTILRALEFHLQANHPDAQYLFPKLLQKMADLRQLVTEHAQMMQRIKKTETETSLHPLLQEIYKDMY
# In short: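 GeneBLAzer PPARd UAS-bla HEK293H cells (beta-lactamase reporter under UAS control), plated and rested 5 h at 37 C, then exposed to compounds in DMSO at 37 C; LiveBLAzer B/G FRET substrate added, 2 h room temperature, fluorescence read.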
# [3] = biological target: Peroxisome proliferator-activated receptor delta (Homo sapiens) (UniProt Q03181); assay: qHTS assay to identify small molecule antagonists of the peroxisome proliferator-activated receptor delta (PPARd) signaling pathway (AID 743215; active = well fitted inhibition curve with a large enough effect in the signal ratio in the repeat runs, not every such curve was filed as active; the % refers to the signal ratio;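 note: cells stimulated with agonist L165041 at 300 nM final during compound exposure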); conditions: HEK293H PPARd-UAS-bla, beta-lactamase FRET ratio, antagonist, 17 h; series mostly up to 62 µM
# In short: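 Inhibition of L165041-driven (300 nM final) PPARd signaling is scored in HEK293H UAS-bla cells. Exposure lasts 17 h at 37 C; beta-lactamase activity is then read by FRET substrate fluorescence after 2 h at room temperature.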
# [4] = qHTS assay to identify small molecule antagonists of the farnesoid-X-receptor (FXR) signaling pathway - cell viability counter screen (AID 743221; active = well fitted cell-killing curve with a large enough effect in the repeat runs, not every such curve was filed as active; note: nearly all actives have a fitted effect of over 50% in size; note: potency is the fitted concentration of half-maximal effect); conditions: FXR-bla HEK293T viability, CellTiter-Glo luminescence, 16 h; series mostly up to 62.6 µM
# In short: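 Multiplexed counter screen: viability of FXR-bla HEK 293T cells under agonist stimulation by chenodeoxycholic acid (50 uM, final) and test compound for 16 h at 37 C, measured by CellTiter-Glo luminescence in the reporter wells.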
# [5] = biological target: Vitamin D3 receptor (Homo sapiens) (UniProt P11473); assay: qHTS assay to identify small molecule agonists of the vitamin D receptor (VDR) signaling pathway (AID 743222; calls by dose curve); conditions: HEK293T VDR-UAS-bla, beta-lactamase FRET ratio, 16 h; series mostly up to 63.5 µM
# Sequence of Vitamin D3 receptor (Homo sapiens) (P11473 whole entry, looked up): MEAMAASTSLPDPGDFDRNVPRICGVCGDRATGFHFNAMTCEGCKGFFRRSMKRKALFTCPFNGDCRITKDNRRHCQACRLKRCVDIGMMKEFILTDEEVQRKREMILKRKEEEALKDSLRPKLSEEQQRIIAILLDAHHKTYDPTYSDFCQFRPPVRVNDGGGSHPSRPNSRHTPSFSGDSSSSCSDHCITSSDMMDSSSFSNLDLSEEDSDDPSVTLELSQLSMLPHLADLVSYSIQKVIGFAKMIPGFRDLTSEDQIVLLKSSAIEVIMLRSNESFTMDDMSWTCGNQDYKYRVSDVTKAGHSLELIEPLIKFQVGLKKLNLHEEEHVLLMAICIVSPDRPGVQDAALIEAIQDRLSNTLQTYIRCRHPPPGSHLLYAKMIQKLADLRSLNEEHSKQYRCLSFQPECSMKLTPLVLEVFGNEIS
# In short: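 Quantitative HTS agonist-mode screen: compounds in DMSO were pin-transferred onto VDR-bla cells and incubated 16 h at 37C, 5% CO2. Reporter activity was detected with LiveBLAzer B/G FRET substrate after 2 h at room temperature.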
# [6] = biological target: Vitamin D3 receptor (Homo sapiens) (UniProt P11473); assay: qHTS assay to identify small molecule antagonists of the vitamin D receptor (VDR) signaling pathway (AID 743223; active = well fitted inhibition curve with a large enough effect in the signal ratio in the repeat runs, not every such curve was filed as active; the % refers to the signal ratio); conditions: VDR-UAS-bla HEK293T, beta-lactamase FRET ratio, 16 h; series mostly up to 61 µM
# In short: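 Cells carrying a VDR-driven beta-lactamase reporter (VDR-bla) were co-treated with compound and 3 nM final 1alpha,25-dihydroxyvitamin D3 for 16 h at 37C; reporter activity was measured as FRET substrate fluorescence after 2 h at room temperature.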
# [7] = qHTS assay to identify small molecule antagonists of the peroxisome proliferator-activated receptor delta (PPARd) signaling pathway - cell viability counter screen (AID 743213); conditions: PPARd-bla HEK293H viability, CellTiter-Glo luminescence, 17 h; series mostly up to 62 µM; note: nearly all actives have a fitted effect of over 50% in size; note: potency is the fitted concentration of half-maximal effect
# In short: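 In this counter screen, HEK293H cells carrying a UAS-beta-lactamase reporter are co-treated with test compounds and 300 nM L165041 (final) for 17 h at 37 C; cell viability is quantified by CellTiter-Glo luminescence.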
# [8] = qHTS assay to identify small molecule agonists of the farnesoid-X-receptor (FXR) signaling pathway - cell viability counter screen (AID 743218); conditions: FXR-bla HEK293T viability, CellTiter-Glo luminescence, 16 h; series mostly up to 62.6 µM; note: nearly all actives have a fitted effect of over 45% in size; note: potency is the fitted concentration of half-maximal effect
# In short: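 Cytotoxicity counter-screen run in parallel, same wells: FXR-UAS-bla HEK 293T cells dosed 16 h at 37 C, viability read by CellTiter-Glo luminescence after 30 min at room temperature.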
# [9] = biological target: Bile acid receptor (Homo sapiens) (UniProt Q96RI1); assay: qHTS assay to identify small molecule agonists of the farnesoid-X-receptor (FXR) signaling pathway (AID 743220; active = well fitted activation curve with a large enough effect in the signal ratio in the repeat runs, not every such curve was filed as active; the % refers to the signal ratio); conditions: HEK293T FXR-UAS-bla, beta-lactamase FRET ratio, 16 h; series mostly up to 62.6 µM
# Sequence of Bile acid receptor (Homo sapiens) (Q96RI1 whole entry, looked up): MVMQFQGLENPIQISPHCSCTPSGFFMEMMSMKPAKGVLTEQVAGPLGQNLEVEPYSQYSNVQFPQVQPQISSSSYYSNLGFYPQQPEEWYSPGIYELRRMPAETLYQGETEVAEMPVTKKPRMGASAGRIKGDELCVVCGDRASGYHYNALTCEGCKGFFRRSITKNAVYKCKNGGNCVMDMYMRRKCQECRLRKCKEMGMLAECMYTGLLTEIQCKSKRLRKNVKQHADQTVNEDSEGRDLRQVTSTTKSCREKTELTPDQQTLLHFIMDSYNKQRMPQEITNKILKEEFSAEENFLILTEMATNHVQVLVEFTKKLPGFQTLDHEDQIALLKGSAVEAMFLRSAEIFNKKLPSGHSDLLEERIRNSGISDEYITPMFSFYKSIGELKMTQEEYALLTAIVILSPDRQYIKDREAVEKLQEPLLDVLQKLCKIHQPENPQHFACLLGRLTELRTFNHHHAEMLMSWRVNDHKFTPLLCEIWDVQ
# In short: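 Beta-lactamase reporter under UAS control in GeneBLAzer FXR HEK 293T cells (5000/well) measured with LiveBLAzer FRET substrate after 2 h at room temperature. Compound exposure lasted 16 h at 37C.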
# [10] = biological target: Bile acid receptor (Homo sapiens) (UniProt Q96RI1); assay: qHTS assay to identify small molecule antagonists of the farnesoid-X-receptor (FXR) signaling pathway (AID 743217; active = well fitted inhibition curve with a large enough effect in the signal ratio in the repeat runs, not every such curve was filed as active; the % refers to the signal ratio); conditions: HEK293T FXR-UAS-bla, beta-lactamase ratio, CDCA-stimulated, 16 h; series mostly up to 62.6 µM
# In short: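 Antagonist mode against 50 uM (final) chenodeoxycholic acid stimulation in FXR-bla HEK 293T cells, 16 h at 37 °C. Inhibition detected as reduced beta-lactamase activity via LiveBLAzer B/G FRET fluorescence after 2 h at room temperature.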
compound,measurement,setting,value
O=c1[nH]ncc2ccccc12,Potency,[1],inactive
same,Potency,[2],inactive
same,Potency,[3],inactive
same,Potency,[4],inactive
same,Potency,[5],inactive
same,Potency,[6],inactive
CC(CN(C)C)C(C)(O)Cc1ccc(Cl)cc1 (stereo unspecified),Potency,[1],inactive
same,Potency,[2],inactive
same,Potency,[3],inactive
same,Potency,[4],inactive
same,Potency,[5],inactive
same,Potency,[6],inactive
CC1=C(CC=O)C(C)(C)CCC1,Potency,[1],inactive
same,Potency,[7],inactive
same,Potency,[8],inactive
same,Potency,[4],inactive
same,Potency,[5],inactive
O=c1cc(-c2ccccc2)oc2ccc3ccccc3c12,Potency,[1],17.4 µM (active)
same,Potency,[7],13.8 µM (active)
same,Potency,[3],inactive
same,Potency,[4],19.5 µM (active)
same,Potency,[5],inactive
CCCCC(CC)COP(=O)(O)O (stereo unspecified),Potency,[1],inactive
same,Potency,[7],inactive
same,Potency,[8],inactive
same,Potency,[9],inactive
same,Potency,[5],inactive
O=C(CCCN1CC=C(n2c(=O)[nH]c3ccccc32)CC1)c1ccc(F)cc1,Potency,[2],inactive
same,Potency,[3],inactive
same,Potency,[8],inactive
same,Potency,[4],inactive
CN(C(=O)CN(CCO)CC(=O)N(C)C(C)(C)Cc1ccccc1)C(C)(C)Cc1ccccc1,Potency,[2],inactive
same,Potency,[3],inactive
same,Potency,[10],inactive
same,Potency,[9],inactive
same,Potency,[4],inactive
same,Potency,[6],inactive
CCCCC(CC)CN (stereo unspecified),Potency,[3],inactive
same,Potency,[5],inactive
same,Potency,[6],inactive
CCCCN(CCN(CCCC)C(=O)N1CCOCC1)C(=O)N1CCOCC1,Potency,[4],inactive
same,Potency,[6],inactive
COc1ccccc1NC(=O)c1cc2ccccc2cc1O,Potency,[7],43.6 µM (active)
O=C1Cc2ccccc2N1c1c(Cl)cccc1Cl,Potency,[7],inactive
same,Potency,[3],inactive
same,Potency,[10],inactive
same,Potency,[9],inactive
same,Potency,[4],inactive
same,Potency,[5],inactive
N#CCCN(CCO)CCO,Potency,[2],inactive
same,Potency,[7],inactive
same,Potency,[3],inactive
same,Potency,[10],inactive
same,Potency,[8],inactive
same,Potency,[9],inactive
same,Potency,[4],inactive
same,Potency,[5],inactive
same,Potency,[6],inactive
C[C@H]1c2cccc(O)c2C(O)=C2C(=O)[C@]3(O)C(O)=C(C(N)=O)C(=O)[C@@H](N(C)C)[C@@H]3[C@@H](O)[C@@H]21,Potency,[1],inactive
same,Potency,[4],inactive
O=C=Nc1ccc(Cl)c(Cl)c1,Potency,[2],inactive
same,Potency,[3],inactive
same,Potency,[10],inactive
same,Potency,[9],inactive
same,Potency,[5],inactive
same,Potency,[6],inactive
O=C=Nc1cccc(C(F)(F)F)c1,Potency,[2],inactive
same,Potency,[3],inactive
O=C1C(=O)c2ccccc2C(O)=C1C1CCC(c2ccc(Cl)cc2)CC1 (stereo unspecified),Potency,[7],inactive
same,Potency,[10],inactive
same,Potency,[9],inactive
same,Potency,[6],inactive
CCCCCCCCC(CCCCCC)C(=O)O (stereo unspecified),Potency,[7],inactive
same,Potency,[9],inactive
same,Potency,[5],inactive
same,Potency,[6],inactive
c1csc(SSc2cccs2)c1,Potency,[3],inactive
same,Potency,[8],inactive
same,Potency,[5],inactive
same,Potency,[6],inactive
CCC(C)COC(=O)CC(C)C (stereo unspecified),Potency,[3],inactive
same,Potency,[8],24.5 µM (active)
same,Potency,[5],inactive
same,Potency,[6],inactive
Nc1nc2ccc([N+](=O)[O-])cc2s1,Potency,[4],inactive
CN(C)CCN1C(=O)c2ccccc2N(C)c2ccccc21,Potency,[2],inactive
same,Potency,[7],inactive
same,Potency,[3],inactive
same,Potency,[10],inactive
same,Potency,[8],inactive
same,Potency,[9],inactive
same,Potency,[4],inactive
same,Potency,[5],inactive
same,Potency,[6],inactive
CC(C)C(O)(c1ccc(OC(F)(F)F)cc1)c1cncnc1 (stereo unspecified),Potency,[1],inactive
same,Potency,[4],inactive
same,Potency,[5],inactive
same,Potency,[6],inactive
CC(CC1c2ccccc2CCc2ccccc21)CN(C)C (stereo unspecified),Potency,[3],inactive
same,Potency,[10],inactive
same,Potency,[9],inactive
same,Potency,[4],inactive
COc1cc(N)c(Cl)cc1C(=O)NC1CCN(CCCOc2ccc(F)cc2)CC1OC (stereo unspecified),Potency,[2],inactive
same,Potency,[3],inactive
same,Potency,[4],inactive
O=[N+]([O-])c1cc(C2CCCCC2)c(O)c([N+](=O)[O-])c1,Potency,[8],inactive
same,Potency,[9],inactive
same,Potency,[4],inactive
Brc1cc(Br)c(Oc2cc(Br)c(Br)cc2Br)cc1Br,Potency,[7],23.9 µM (active)
same,Potency,[8],inactive
same,Potency,[4],inactive
CCCCCC[C@@H](O)C/C=C\CCCCCCCC(=O)O,Potency,[2],43.6 µM (active)
same,Potency,[7],49 µM (active)
same,Potency,[3],inactive
same,Potency,[10],inactive
same,Potency,[6],inactive
CN(C)CCC=C1c2ccccc2C=Cc2ccccc21,Potency,[7],23.7 µM (active)
same,Potency,[3],inactive
same,Potency,[8],11.9 µM (active)
same,Potency,[5],inactive
same,Potency,[6],inactive
Nc1ccc(N=Nc2ccccc2)c(N)c1,Potency,[2],inactive
same,Potency,[10],inactive
same,Potency,[8],inactive
same,Potency,[9],inactive
same,Potency,[4],inactive
C/C=C(/C(=C/C)c1ccc(O)cc1)c1ccc(O)cc1,Potency,[2],inactive
same,Potency,[9],inactive
same,Potency,[5],inactive
O=[N+]([O-])c1ccc(O/N=C/c2cc(Br)c(O)c(Br)c2)c([N+](=O)[O-])c1,Potency,[10],inactive
same,Potency,[8],inactive
same,Potency,[9],inactive
same,Potency,[5],inactive
same,Potency,[6],inactive
C=C(C)[C@@H]1CCC2=CCC[C@@H](C)[C@]2(C)C1,Potency,[4],inactive
same,Potency,[5],inactive
O=C(Nc1cccc2c(=O)cc(-c3nn[nH]n3)oc12)c1ccc(OCCCCc2ccccc2)cc1,Potency,[2],inactive
same,Potency,[3],inactive
same,Potency,[4],inactive
O=c1c(O)c(-c2ccc(O)cc2)oc2cc(O)cc(O)c12,Potency,[1],inactive
same,Potency,[9],inactive
same,Potency,[4],inactive
CCOC(=O)[C@H](CCc1ccccc1)N[C@@H](C)C(=O)N(CC(=O)O)C1Cc2ccccc2C1,Potency,[3],inactive
same,Potency,[5],inactive
same,Potency,[6],inactive
C=C/C(C)=C/C/C=C(\C)CCC=C(C)C,Potency,[2],inactive
same,Potency,[7],inactive
same,Potency,[3],inactive
same,Potency,[10],inactive
same,Potency,[4],inactive
same,Potency,[6],inactive
C=C(C)CCCC(C)CCO (stereo unspecified),Potency,[2],inactive
same,Potency,[7],inactive
same,Potency,[4],inactive
COC(=O)C1=C(C)NC(C)=C(C(=O)O[C@@H]2CCCN(Cc3ccccc3)C2)[C@@H]1c1cccc([N+](=O)[O-])c1,Potency,[7],inactive
same,Potency,[3],inactive
same,Potency,[4],inactive
same,Potency,[5],inactive
same,Potency,[6],inactive
CN1CCCN=C1COC(=O)C(O)(c1ccccc1)C1CCCCC1 (stereo unspecified),Potency,[2],inactive
same,Potency,[3],inactive
same,Potency,[10],inactive
same,Potency,[9],inactive
same,Potency,[4],inactive
OC[C@H]1O[C@@H](n2cnc3c(=S)nc[nH]c32)[C@H](O)[C@@H]1O,Potency,[2],inactive
same,Potency,[9],inactive
same,Potency,[4],16.8 µM (active)
same,Potency,[5],inactive
same,Potency,[6],inactive
C[C@]12CC[C@@H]3c4ccc(O)cc4CC[C@H]3[C@@H]1CC[C@@H]2OC(=O)CCC1CCCC1,Potency,[2],inactive
same,Potency,[7],inactive
same,Potency,[3],inactive
same,Potency,[8],inactive
same,Potency,[9],inactive
same,Potency,[4],inactive
same,Potency,[5],inactive
same,Potency,[6],inactive
CCOC(=O)c1ccc(C#Cc2ccc3c(c2)C(C)(C)CCS3)nc1,Potency,[7],inactive
same,Potency,[4],inactive
O=C(O)c1cccc(-c2noc(-c3ccccc3F)n2)c1,Potency,[7],inactive
same,Potency,[4],11.9 µM (active)
same,Potency,[5],inactive
CCC(=O)OC,Potency,[1],inactive
same,Potency,[4],inactive
same,Potency,[5],inactive
same,Potency,[6],inactive
C[C@@]12CCC[C@H]1[C@@H]1CC[C@H]3C[C@@H](O)CC[C@]3(C)[C@H]1CC2,Potency,[2],inactive
same,Potency,[7],inactive
same,Potency,[8],inactive
same,Potency,[9],inactive
same,Potency,[4],inactive

# — PubChem BioAssay (Tox21)
